According to PubChem BioAssay (NCATS):
Records with an inconclusive call do not appear. Where a call stands in place of a potency, no number is given. Calls of active or inactive are those of the source. The call rests on the fitted dose curve; in most records, active means well fitted inhibition curve with a large enough effect; inconclusive means small, poorly fitted or top-dose-only effect; inactive means flat fitted curve, though single readings scatter.

Test: qHTS for Inhibitors of Plasmodium falciparum (DD2) proliferation (AID 504314)
Conditions: P. falciparum Dd2 in erythrocytes, SYBR Green growth, 72 h; series mostly up to 1.12 µM
Procedure, shortened: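 Infected RBCs, 0.3% parasitemia, 2.5% Hct; compound 72 h, 37C/5% CO2; lyse + SYBR Green I, RT overnight, dark; read ex485/em535; normalize to DMSO and artemisinin 0.29 uM.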
Potency means the concentration at half of the fitted maximal effect.

**Q.** Which Potency does the source give for `COC(=O)C1=C(C(=O)OC)[C@@H]2N(C)c3ccc(OC)cc3[C@@]23C[C@@H](C(=O)OC)N(S(=O)(=O)c2ccc(OC)cc2)C3=N1` here?
**A.** inactive

**Q.** For `CCCCC1=CC2=CC(=O)C(C)(OC(=O)CC)C(=O)C2=CN1Cc1ccccc1` (stereo not given), which Potency is on record?
**A.** inactive

**Q.** With `C=CCN1c2ccccc2[C@]23C[C@@H](C(=O)OC)N(C(=O)c4cc(C)oc4C)C2=NC(C(=O)OC)=C(C(=O)OC)[C@H]13` as the compound, how does the Potency read?
**A.** inactive

**Q.** Which Potency does the source give for `COC(=O)CCC(=O)OC1(C)C(=O)C=C2C=C(C3CC3)N(c3ccc(OC)cc3)C=C2C1=O` (stereo not given) here?
**A.** inactive

**Q.** With `COc1cccc([C@@H]2Oc3ccc(Br)cc3C(=O)[C@@H]2OC(=O)Nc2ccc(OC(F)F)cc2)c1` as the compound, how does the Potency read?
**A.** inactive

**Q.** With `CCN1C(=O)N[C@H](c2ccc(Br)cc2)C(C(=O)OC)=C1C` as the compound, how does the Potency read?
**A.** inactive

**Q.** For `CCCCc1nc2c(c3c1C[C@H](C)OC3)CN(C(=O)c1cc(I)ccc1F)CC2`, which Potency is on record?
**A.** inactive

**Q.** For `C=C(C)C(=O)c1ccc2c(c1)OCO2`, which Potency is on record?
**A.** inactive

**Q.** For `C[C@H]1Cc2c(COc3ccccc3)nc3c(c2CO1)CN(C(=O)Cc1cccs1)CC3`, which Potency is on record?
**A.** inactive

**Q.** With `C=CCN1c2ccccc2[C@]23C[C@@H](C(=O)OC)N(C(C)=O)C2=NC(C(=O)OC)=C(C(=O)OC)[C@H]13` as the compound, how does the Potency read?
**A.** inactive

**Q.** Which Potency does the source give for `COC(=O)CCCC1=CC2=CC(=O)C(C)(OC(=O)CCc3ccccc3)C(=O)C2=CO1` (stereo not given) here?
**A.** inactive

**Q.** For `C=CCNC(=O)N1CCc2nc(COc3ccccc3)c3c(c2C1)CO[C@@H](C)C3`, which Potency is on record?
**A.** inactive

**Q.** Which Potency does the source give for `CCCCS(=O)(=O)N1C2=NC(C(=O)OC)=C(C(=O)OC)[C@@H]3Nc4ccccc4[C@]23C[C@H]1C(=O)OC` here?
**A.** inactive

**Q.** Which Potency does the source give for `CC1(OC(=O)C2CCCC2)C(=O)C=C2C=C(c3ccsc3)N(c3ccc(CO)cc3)C=C2C1=O` (stereo not given) here?
**A.** inactive

**Q.** For `COC/C=C/C1=CC2=CC(=O)C(C)(OC(=O)c3cnc4ccccc4n3)C(=O)C2=CN1c1ccc(OC)cc1` (stereo not given), which Potency is on record?
**A.** inactive

**Q.** Which Potency does the source give for `CC#CCN1c2ccccc2[C@]23C[C@@H](C(=O)OC)N(C(=O)OCC)C2=NC(C(=O)OC)=C(C(=O)OC)[C@H]13` here?
**A.** inactive

**Q.** For `CCCC[C@]12Cc3cc(OC)c(OC)cc3[C@H](O1)C1=C(O2)C(=O)c2ccccc2C1=O`, which Potency is on record?
**A.** 3000 nM (active)

**Q.** Which Potency does the source give for `CCN(CC)CCCN1C=C2C(=O)C(C)(OC(=O)CCC(=O)OC)C(=O)C(Br)=C2C=C1c1ccc(OC)cc1` (stereo not given) here?
**A.** inactive

**Q.** With `O=C(C=Cc1ccc2c(c1)OCO2)c1ccccc1` as the compound, how does the Potency read?
**A.** inactive

**Q.** With `C=CCN1c2ccccc2[C@]23C[C@@H](C(=O)OC)N(S(=O)(=O)c4ccc(C#N)cc4)C2=NC(C(=O)OC)=C(C(=O)OC)[C@H]13` as the compound, how does the Potency read?
**A.** inactive

**Q.** For `C=CCN1c2ccccc2[C@]23C[C@@H](C(=O)OC)N(S(=O)(=O)CCCC)C2=NC(C(=O)OC)=C(C(=O)OC)[C@H]13`, which Potency is on record?
**A.** inactive

**Q.** For `COC(=O)CCC(=O)OC1(C)C(=O)C2=CN(Cc3ccco3)C(c3ccc(OC)cc3)=CC2=C(Br)C1=O` (stereo not given), which Potency is on record?
**A.** inactive

**Q.** For `C=CCN1c2ccccc2[C@]23C[C@@H](C(=O)OC)N(S(=O)(=O)c4c(C)noc4C)C2=NC(C(=O)OC)=C(C(=O)OC)[C@H]13`, which Potency is on record?
**A.** inactive

**Q.** For `CCCCC1=CC2=CC(=O)C(C)(OC(=O)CC)C(=O)C2=CN1CCc1ccc(Br)cc1` (stereo not given), which Potency is on record?
**A.** inactive

**Q.** Which Potency does the source give for `C[C@H]1Cc2c(-c3ccccc3)nc3c(c2CO1)CN(C(=O)c1cc(I)ccc1F)CC3` here?
**A.** inactive

**Q.** With `C[C@H]1Cc2c(COc3ccccc3)nc3c(c2CO1)CN(S(=O)(=O)c1ccc(C#N)cc1)CC3` as the compound, how does the Potency read?
**A.** inactive

**Q.** With `C/C=C/C1=Cc2ccccc2C(CC(=O)OC)N1C(=O)OC` (stereo not given) as the compound, how does the Potency read?
**A.** inactive

**Q.** Which Potency does the source give for `CC1(OC(=O)CCc2ccccc2)C(=O)C=C2C=C(c3ccc(C#N)cc3)N(C3CCCC3)C=C2C1=O` (stereo not given) here?
**A.** inactive

**Q.** With `CCN1C(=O)N[C@@H](c2cccc(C(F)(F)F)c2)C(C(=O)OC)=C1C` as the compound, how does the Potency read?
**A.** inactive

**Q.** For `CC#CCN1c2ccccc2[C@]23C[C@@H](C(=O)OC)N(C(=O)c4cc(C)oc4C)C2=NC(C(=O)OC)=C(C(=O)OC)[C@H]13`, which Potency is on record?
**A.** inactive

**Q.** Which Potency does the source give for `COC(=O)C1=C(C(=O)OC)[C@@H]2N(C)c3ccccc3[C@@]23C[C@@H](C(=O)OC)N(S(=O)(=O)c2cccs2)C3=N1` here?
**A.** inactive

**Q.** With `COC(=O)C1=C(C(=O)OC)[C@@H]2N(C)c3ccccc3[C@@]23C[C@@H](C(=O)OC)N(S(=O)(=O)c2c(C)noc2C)C3=N1` as the compound, how does the Potency read?
**A.** inactive

**Q.** With `COC(=O)CCCC1=CC2=C(c3ccccc3)C(=O)C(C)(OC(=O)C3CCCC3)C(=O)C2=CN1CCCOC(C)C` (stereo not given) as the compound, how does the Potency read?
**A.** inactive

**Q.** With `CCCCc1nc2c(c3c1C[C@H](C)OC3)CN(C(=O)NCCCC(=O)OCC)CC2` as the compound, how does the Potency read?
**A.** inactive

**Q.** Which Potency does the source give for `CC#CCN1c2ccccc2[C@]23CCC(=O)N(CCCOC(C)C)C2=NC(C(=O)OC)=C(C(=O)OC)[C@H]13` here?
**A.** inactive

**Q.** Which Potency does the source give for `CC[C@@H](C)CN1C(=O)N[C@@H](c2ccccc2)C(C(C)=O)=C1C` here?
**A.** inactive

**Q.** Which Potency does the source give for `C=CCN1c2ccccc2[C@]23C[C@@H](C(=O)OC)N(C(=O)COCc4ccccc4)C2=NC(C(=O)OC)=C(C(=O)OC)[C@H]13` here?
**A.** inactive

**Q.** For `CCCCS(=O)(=O)N1C2=NC(C(=O)OC)=C(C(=O)OC)[C@@H]3N(C)c4ccccc4[C@]23C[C@H]1C(=O)OC`, which Potency is on record?
**A.** inactive

**Q.** With `COC/C=C/C1=CC2=CC(=O)C(C)(OC(=O)c3cnc4ccccc4n3)C(=O)C2=CN1CCCCO` (stereo not given) as the compound, how does the Potency read?
**A.** inactive

**Q.** For `COC(=O)CCCC1=CC2=CC(=O)C(C)(OC(=O)c3cccs3)C(=O)C2=CN1Cc1ccccc1` (stereo not given), which Potency is on record?
**A.** inactive
